# Compound activity: PubChem BioAssay, National Center for Advancing Translational Sciences (NCATS)
# Only some compounds are listed: those with a hit (about 11% of all), similar ones and a draw of the others.
# HP1b binding inh: blocks HP1-beta chromodomain binding to methylated histone tails; AlphaScreen HP1-beta / biotin-H3K9me3 peptide binding; P83916; Potency, µM (titrated, usually from 114 µM), for the others: top-dose activity change, negative = inhibition, most hits filed as inhibitors; hit rate 0.56% among 390,000; also: nearly all actives have a fitted effect of over 70% in size
# Target sequence (P83916 whole entry, looked up): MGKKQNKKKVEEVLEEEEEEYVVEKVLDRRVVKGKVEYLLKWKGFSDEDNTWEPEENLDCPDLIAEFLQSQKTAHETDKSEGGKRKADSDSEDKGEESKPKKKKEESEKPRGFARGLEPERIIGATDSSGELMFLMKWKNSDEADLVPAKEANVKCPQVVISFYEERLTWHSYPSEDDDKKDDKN
#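 AlphaScreen: HP1-beta (50 nM) preformed 30 min with biotin-H3(1-18)K9me3 peptide (50 nM) in PBS pH 7.4, 0.01% Tween-20. Compound added for 30 min at RT, then streptavidin donor/nickel chelate acceptor beads (10 ug/mL) for 30 min.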
# L3MBTL1 inh: L3MBTL1 (human) inhibition; AlphaScreen L3MBTL1–H3K9me1 peptide binding; Potency, µM (series often up to 57.1 µM), for the others: top-dose activity, negative = inhibition, actives largely listed as inhibitors; hit rate 0.66% among 230,000; also: % is scaled to controls: 0 for no effect and ±100 for the full control effect; nearly all actives have a fitted effect of over 60% in size
#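 AlphaScreen assay: L3MBTL1 (50 nM final) was preincubated 30 min at room temperature with biotinylated H3(1-15)K9me1 peptide (75 nM final), then 30 min with library compounds; streptavidin donor and nickel chelate acceptor beads (10 ug/mL final) added, 30 min dark.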
# BAZ2B inh: BAZ2B (human) inhibition; hit rate 4.4% among 360,000; Potency, µM (doses to about 114 µM), for inactives: at the highest dose activity change, negative = inhibition, hits mostly inhibitors; AlphaScreen BAZ2B-H3K14Ac peptide displacement; also: % is scaled to controls: 0 for no effect and ±100 for the full control effect; nearly all actives have a fitted effect of over 60% in size
#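 BAZ2B (50 nM) with biotin-H3(5-23)K14Ac peptide (50 nM) in PBS pH 7.4, 0.01% Tween-20, preformed 30 min, then compound 30 min at room temperature; top concentration 110uM. AlphaScreen streptavidin donor/nickel chelate acceptor beads (10 ug/mL final), 20 min dark, signal read.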
# JMJD2A Tudor inh: blocks the human JMJD2A Tudor domain; O75164; AlphaScreen JMJD2A-Tudor / H3K4me3 peptide binding; hit rate 4.4% among 390,000; Potency, µM (highest dose often 114 µM), inactives show at the highest dose activity change, negative = inhibition, usual class: inhibitors; also: % is scaled to controls: 0 for no effect and ±100 for the full control effect; nearly all actives have a fitted effect of over 50% in size
# G9a inh: G9a (human) methyltransferase inhibition. G9a H3K9 monomethylation, AlphaScreen, 2 h. Potency, µM (highest dose often 102 µM), without a hit: at the highest dose activity, negative = inhibition, hits mostly inhibitors. hit rate 8.8% among 350,000. AID 504332; also: % is scaled to controls: 0 for no effect and ±100 for the full control effect; nearly all actives have a fitted effect of over 75% in size
# Target sequence (Q96KQ7 913-1193 limits assumed): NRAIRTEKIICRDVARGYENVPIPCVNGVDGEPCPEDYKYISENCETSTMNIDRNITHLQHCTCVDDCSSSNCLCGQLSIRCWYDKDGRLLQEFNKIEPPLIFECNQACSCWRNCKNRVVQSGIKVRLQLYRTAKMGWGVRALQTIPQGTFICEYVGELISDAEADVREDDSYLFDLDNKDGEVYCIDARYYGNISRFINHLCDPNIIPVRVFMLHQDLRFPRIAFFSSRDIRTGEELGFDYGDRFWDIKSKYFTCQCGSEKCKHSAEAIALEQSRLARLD
#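 Readings reflect AlphaScreen signal from monomethyl-H3K9 antibody detection. HMT at 20 nM; substrate b-H3K9 500 nM; cofactor SAM 20 uM; 2 h RT reaction; compounds tested as titrations in qHTS with 15 min preincubation.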
# * marks the source's active call; other numbers are inactive results; ? = inconclusive; . = no result shown; [ ] = remark or other dose. Calls follow the shape of the dose curve; as a rule, active = well fitted inhibition curve with a large enough effect; inconclusive = small, poorly fitted or top-dose-only effect; inactive = no such curve, though single readings can be large or run the other way. Potency is read from the fitted curve at half-maximal effect.
SMILES,HP1b binding inh,L3MBTL1 inh,BAZ2B inh,JMJD2A Tudor inh,G9a inh
C=CCSC1=C(C#N)C(c2ccccc2Cl)CC(=O)N1 (configuration not stated),-14.0%,2.6%,5.2%,-19.2%,20µM*
CCCCC/C=C\C/C=C\C/C=C\C/C=C\CCCC(=O)O[C@@H](CO)COC(=O)CCCCCCCCCCCCCCCCC,.,.,.,.,13.7%[59 µM]
CCOc1ccc(OCCC(=O)N(CC(=O)Nc2ccccc2C(F)(F)F)Cc2ccco2)cc1,6.3%,-27.6%,50.1µM*,-18.2%,44.7µM*
CC1CCC(NC(=O)CCCn2sc3ccccc3c2=O)CC1 (configuration not stated),9.6%,.,-16.0%,?,22.4µM*
O=C(NNS(=O)(=O)c1ccc([N+](=O)[O-])cc1)c1ccncc1,-25.2%,.,-21.1%,-2.8%,39.8µM*
Cc1ccc(NC(=O)CN2CCOCC2)c(Br)c1,19.5%,6.3%[2.29 µM],6.3%,-5.5%,16.8%[0.501 µM]
C#CCOCCOCCOCCNc1nc(N2CCN(C(=O)[C@H]([C@@H](C)CC)n3cc(CCCCN)nn3)CC2)nc(N2CCN(C(=O)[C@H]([C@@H](C)CC)n3cc(CCCN=C(N)N)nn3)CC2)n1,16.3%,-2.6%,-32.1%,-20.8%,-9.2%[2.33 µM]
O=C(NCc1ccccc1)C1CCN(S(=O)(=O)c2cc([N+](=O)[O-])ccc2Cl)CC1,21.7%,4.0%,18.2%,3.4%,30.9%[59 µM]
COc1ccc(N2CCN(C(=O)CN3C(=O)COc4ccc(S(=O)(=O)N5CCC(C)CC5)cc43)CC2)cc1,-0.3%,.,?,?,?
CC(=O)Nc1ccc(CN2CCCN(C)CC2)cc1,?,0.5%,?,22.4µM*,20µM*
O=C1c2cccc3c(O)ccc(c23)C(=O)N1c1ccc(Cl)cc1,37.8%,.,11.5%,8.9%,44.7µM*
COc1cc(C(=O)NCC(c2cccs2)S(=O)(=O)c2ccc(F)cc2)cc(OC)c1OC (configuration not stated),35.1%,.,-21.7%,-17.5%,8.8%[59 µM]
CC1CCN(S(=O)(=O)c2ccc(NC(=O)CN3CCCCCC3)cc2)CC1,30.9%,.,2.9%,-17.9%,?
c1ccc(-c2csc(Nc3ncccn3)n2)cc1,8.4%,1.0%,8.3%,10.0%,-0.6%[59 µM]
CSCCC(NC(=O)c1ccco1)C(=O)N1CC=C(c2ccccc2)CC1 (configuration not stated),-7.3%,.,?,-25.5%,.
O=C(NNS(=O)(=O)c1ccccc1)c1ccncc1,8.5%,0.0%,11.3%,10µM*,?
O=[N+]([O-])c1cccc2ccc(/C=C/c3ccc(Cl)cc3)nc12,-30.6%,-18.4%,57.2%,?,79.4µM*
CSc1nc(N)nc2c1ncn2CC(=O)N1CCN(c2ccccn2)CC1,25.7%,3.5%,.,-16.5%,.
CCOCCOC(=O)CCSc1n[nH]c(=O)[nH]c1=O,27.0%,3.4%,-4.0%,-11.0%,50.1µM*
COc1cc(C(=O)NC(=S)NNC(=O)[C@H]2C[C@@H]2c2ccccc2)cc(OC)c1OC,15.3%,-4.2%,-0.8%,-24.1%,39.8µM*
O=C(O)CN1C(=O)/C(=C\c2cc(Br)ccc2OCc2ccc(F)cc2)SC1=S,?,.,56.2µM*,?,44.7µM*
Cc1ccc([N+](=O)[O-])cc1N=C(c1cccc([N+](=O)[O-])c1)N1CCOCC1,-11.1%,-3.4%,-9.3%,-16.8%[11.4 µM],3.9%[0.0925 µM]
CSc1n[nH]c(=O)n1-c1cccc(Cl)c1,17.1%,-6.7%,1.2%,7.3%,11.1%
Cc1ccc(NCc2ccccc2O)cc1C,?,.,?,50.1µM*,?
COc1ccc(NC2CCCN(C(=O)c3ccccc3C(F)(F)F)C2)cc1 (configuration not stated),-16.5%,.,?,-21.4%,39.8µM*
SMILES,HP1b binding inh,L3MBTL1 inh,BAZ2B inh,JMJD2A Tudor inh,G9a inh
CO/S(=N\S(=O)(=O)c1ccc(Cl)cc1)c1ccc([N+](=O)[O-])cc1 (configuration not stated),.,.,.,.,3.16µM*
CS(=O)(=O)c1ccc(Cl)c(NC(=O)C2CC(=O)N(Cc3ccccc3)C2)c1 (configuration not stated),-23.9%,.,?,89.1µM*,15.3%[59 µM]
NCCCN(Cc1ccccc1)c1ccc(Br)cn1,25.2%,.,.,-19.7%,.
CC(C)(C)CC(=O)NCC(c1ccc2c(c1)OCO2)N1CCOCC1 (configuration not stated),33.5%[57 µM],.,6.9%,1.6%,25.0%[59 µM]
COc1ccc(CNC(=O)c2cc3c(-c4ccccc4F)nn(C)c3s2)cc1,36.2%,.,.,-8.3%,-1.2%[59 µM]
Cc1ccc(-n2cccc2/C=C2/C(=N)N3C(=NC2=O)SN=C3S(C)(=O)=O)cc1Cl,-35.0%,?,44.7µM*,44.7µM*,50.1µM*
Cc1ccc(NC(=O)c2cccc(C(=O)Nc3ccc(C)c(C)c3)n2)cc1C,-6.0%,.,1.6%,22.4µM*,66.8%
O=C(O)C(c1ccccc1)C1(O)CC2CCC1C2 (configuration not stated),25.2%,.,.,-8.3%,.
O=C(Nc1ccncc1)C1C(=O)c2ccccc2N(Cc2ccccc2)C1=O (configuration not stated),0.4%,.,.,-22.7%,.
CCOC(=O)c1nc(Nc2ccc(C(=O)OC(C)C)cc2)c2ccccc2n1,24.1%,.,2.1%,0.7%,-10.1%[59 µM]
